Data reported in PubChem BioAssay (NCI).
Compounds without any hit were thinned out: in the full panel of roughly 83,000, 20% have a hit.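 Plates (96-well) were seeded with cells, treated with compound at one concentration, and incubated for 48 hours before percent growth was determined.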 Calls of active or inactive are those of the source. Rule for the calls: active = growth percent below 10; inactive = the rest.

How the values were obtained:
Test in all cases: NCI-60 one-dose screen, 48 h (100 = growth as untreated, 0 = no growth, -100 = all killed)
Conditions in all cases: 10 µM unless noted
HCT-15 colon = system: HCT-15 colon
HT29 colon = system: HT29 colon
SNB-75 CNS = system: SNB-75 CNS
SNB-19 CNS = system: SNB-19 CNS
U251 CNS = system: U251 CNS
PC-3 prostate = system: PC-3 prostate
SK-MEL-5 melanoma = system: SK-MEL-5 melanoma
UACC-62 melanoma = system: UACC-62 melanoma
LOX IMVI melanoma = system: LOX IMVI melanoma
SK-MEL-28 melanoma = system: SK-MEL-28 melanoma
SK-MEL-2 melanoma = system: SK-MEL-2 melanoma
EKVX NSCLC = system: EKVX NSCLC
SN12C renal = system: SN12C renal
UO-31 renal = system: UO-31 renal
TK-10 renal = system: TK-10 renal
ACHN renal = system: ACHN renal
CAKI-1 renal = system: CAKI-1 renal
A498 renal = system: A498 renal
CCRF-CEM leukemia = system: CCRF-CEM leukemia
MOLT-4 leukemia = system: MOLT-4 leukemia

Measured: growth

CC1(C)CC[C@]2(C(N)=O)CC[C@]3(C)C(=CC[C@@H]4[C@@]5(C)C/C(=C/c6ccncc6)C(=O)C(C)(C)[C@@H]5CC[C@]43C)[C@@H]2C1
active: HCT-15 colon -49.7% [100 µM] | HT29 colon -65.4% [100 µM] | SNB-75 CNS -86.4% [100 µM] | SNB-19 CNS -83.8% [100 µM] | U251 CNS -81.1% [100 µM] | PC-3 prostate -33.5% [100 µM] | SK-MEL-5 melanoma -71.1% [100 µM] | UACC-62 melanoma -79.7% [100 µM] | LOX IMVI melanoma -51.4% [100 µM] | SK-MEL-28 melanoma -64.7% [100 µM] | SK-MEL-2 melanoma -86% [100 µM] | EKVX NSCLC -52.8% [100 µM] | SN12C renal -78.1% [100 µM] | UO-31 renal -98.1% [100 µM] | TK-10 renal -89.5% [100 µM] | ACHN renal -82.5% [100 µM] | CAKI-1 renal -58.3% [100 µM] | A498 renal -80.4% [100 µM] | CCRF-CEM leukemia -10% [100 µM] | MOLT-4 leukemia -13.6% [100 µM]

CCOC(=O)c1ccc2nc(-c3c(C)nn(-c4ccccc4)c3N3CCOCC3)[nH]c2c1
inactive: HCT-15 colon 103% | HT29 colon 110% | SNB-75 CNS 84.9% | SNB-19 CNS 98.6% | U251 CNS 90.8% | PC-3 prostate 86.9% | SK-MEL-5 melanoma 94.2% | UACC-62 melanoma 77.5% | LOX IMVI melanoma 82% | SK-MEL-28 melanoma 110% | SK-MEL-2 melanoma 110% | EKVX NSCLC 87.5% | SN12C renal 90.9% | UO-31 renal 69.1% | TK-10 renal 147% | ACHN renal 86.2% | CAKI-1 renal 78.6% | A498 renal 70.4% | CCRF-CEM leukemia 88.8% | MOLT-4 leukemia 84.4%

O=C(CCCSc1nc(-c2ccccc2)cc(-c2ccccc2)n1)NO
inactive: HCT-15 colon 20.4% | SNB-19 CNS 21.6% | PC-3 prostate 26.2% | SK-MEL-28 melanoma 26% | EKVX NSCLC 10.3% | SN12C renal 12.3%
active: HT29 colon 2.72% | SNB-75 CNS 9.8% | U251 CNS -13.2% | SK-MEL-5 melanoma -17.3% | UACC-62 melanoma -20.9% | LOX IMVI melanoma -25.3% | SK-MEL-2 melanoma 3.29% | UO-31 renal -13.9% | TK-10 renal 9.4% | ACHN renal 0.594% | CAKI-1 renal 1.69% | A498 renal -15.6% | CCRF-CEM leukemia 3.58% | MOLT-4 leukemia 4.55%

CC(C)(C)c1cc(C(=O)Nc2cc3ccccc3cc2C(=O)NCCN)cc(C(C)(C)C)c1
active: HCT-15 colon -83.4% | HT29 colon -79.6% | SNB-75 CNS -92.2% | SNB-19 CNS -69% | U251 CNS -85.4% | PC-3 prostate -93% | SK-MEL-5 melanoma -39.7% | UACC-62 melanoma -69.4% | LOX IMVI melanoma -89.9% | SK-MEL-28 melanoma -80.9% | SK-MEL-2 melanoma -48.8% | EKVX NSCLC -72.9% | SN12C renal -64.8% | UO-31 renal -85.6% | TK-10 renal -85.9% | ACHN renal -92.3% | CAKI-1 renal -84.4% | A498 renal -90.7% | CCRF-CEM leukemia -49.6% | MOLT-4 leukemia -38.6%

CSc1nc2c(c(=O)n1C)C1(C(=O)N(Cc3ccccc3)c3ccccc31)c1c(nc(SC)n(C)c1=O)N2
inactive: HCT-15 colon 84% | HT29 colon 86.2% | SNB-75 CNS 99% | SNB-19 CNS 91.5% | U251 CNS 77.5% | PC-3 prostate 44.9% | SK-MEL-5 melanoma 93% | UACC-62 melanoma 93.6% | LOX IMVI melanoma 101% | SK-MEL-28 melanoma 104% | SK-MEL-2 melanoma 80.8% | EKVX NSCLC 100% | SN12C renal 95.1% | UO-31 renal 73.9% | TK-10 renal 113% | ACHN renal 77.5% | CAKI-1 renal 103% | A498 renal 72.6% | CCRF-CEM leukemia 98.8% | MOLT-4 leukemia 99.9%

CCCN1CC(c2ccc(OC)c(OC)c2)=C(c2cn(C(=O)OCC)c3ccccc23)C1=O
inactive: HCT-15 colon 25.9% | HT29 colon 14.5% | SNB-19 CNS 50.3% | U251 CNS 46.7% | PC-3 prostate 32.4% | SK-MEL-5 melanoma 22.9% | UACC-62 melanoma 18.3% | LOX IMVI melanoma 49.6% | SK-MEL-28 melanoma 73.1% | SK-MEL-2 melanoma 53.3% | EKVX NSCLC 55.6% | SN12C renal 53% | UO-31 renal 39.4% | TK-10 renal 89.6% | ACHN renal 37% | CAKI-1 renal 25.8% | CCRF-CEM leukemia 78.8% | MOLT-4 leukemia 38.7%
active: SNB-75 CNS -14.1% | A498 renal -11.4%

O=C1/C(=C/c2cccc(OCc3ccccc3)c2)Oc2cc(OCCN3CCCCC3)ccc21
inactive: HT29 colon 21% | SNB-75 CNS 76% | SNB-19 CNS 83.9% | U251 CNS 61.1% | PC-3 prostate 47.1% | SK-MEL-5 melanoma 78.6% | UACC-62 melanoma 77.8% | LOX IMVI melanoma 32.1% | SK-MEL-28 melanoma 76.6% | SK-MEL-2 melanoma 134% | EKVX NSCLC 87.6% | SN12C renal 81.9% | UO-31 renal 65.1% | TK-10 renal 118% | ACHN renal 97.6% | CAKI-1 renal 84.4% | A498 renal 81.7% | CCRF-CEM leukemia 53.8% | MOLT-4 leukemia 82.4%
active: HCT-15 colon -37%

CN(C)CCCNc1nc(-c2cccc(C(Cl)(Cl)Cl)c2)nc(C(Cl)(Cl)Cl)n1
inactive: HCT-15 colon 108% | HT29 colon 94.9% | SNB-75 CNS 83.1% | SNB-19 CNS 102% | U251 CNS 105% | PC-3 prostate 98.4% | SK-MEL-5 melanoma 103% | UACC-62 melanoma 99.6% | LOX IMVI melanoma 87.7% | SK-MEL-28 melanoma 103% | SK-MEL-2 melanoma 99% | EKVX NSCLC 104% | SN12C renal 102% | UO-31 renal 83.5% | TK-10 renal 115% | ACHN renal 108% | CAKI-1 renal 98.2% | A498 renal 65.9% | CCRF-CEM leukemia 98.3% | MOLT-4 leukemia 84.4%

COc1ccc(/C=C(/C2=NCCN2)n2ccc3ccccc32)cc1
inactive: HCT-15 colon 95.7% | HT29 colon 89% | SNB-75 CNS 65% | SNB-19 CNS 91.6% | U251 CNS 89% | PC-3 prostate 73.4% | SK-MEL-5 melanoma 94.7% | UACC-62 melanoma 86.8% | LOX IMVI melanoma 84.7% | SK-MEL-28 melanoma 104% | SK-MEL-2 melanoma 99.5% | EKVX NSCLC 88.5% | SN12C renal 88.9% | UO-31 renal 52.9% | TK-10 renal 85.8% | ACHN renal 82.9% | CAKI-1 renal 69.7% | A498 renal 89% | CCRF-CEM leukemia 86.2% | MOLT-4 leukemia 93.2%

CCOC(=O)n1cc(C2=C(c3ccc(OC)c(OC)c3)COC2=O)c2ccccc21
active: HCT-15 colon 7.9% | HT29 colon 1.19% | SK-MEL-5 melanoma -38.9% | A498 renal -25.3%
inactive: SNB-75 CNS 13.9% | SNB-19 CNS 32.6% | U251 CNS 23.6% | PC-3 prostate 12% | UACC-62 melanoma 32.9% | LOX IMVI melanoma 39.1% | SK-MEL-28 melanoma 63.8% | SK-MEL-2 melanoma 62.1% | EKVX NSCLC 51.5% | SN12C renal 18.5% | UO-31 renal 26.5% | TK-10 renal 53.7% | ACHN renal 23.1% | CAKI-1 renal 23.6% | CCRF-CEM leukemia 17.6% | MOLT-4 leukemia 11.6%

CC(C)(C)c1cc(C(=O)N2CCC(C(=O)NCCN)CC2)cc(C(C)(C)C)c1
inactive: HCT-15 colon 103% | HT29 colon 80.5% | SNB-75 CNS 79.4% | SNB-19 CNS 88% | U251 CNS 88.2% | PC-3 prostate 92.5% | SK-MEL-5 melanoma 95.4% | UACC-62 melanoma 89.3% | LOX IMVI melanoma 99.6% | SK-MEL-28 melanoma 101% | SK-MEL-2 melanoma 97.4% | EKVX NSCLC 84.7% | SN12C renal 89.5% | UO-31 renal 93.3% | TK-10 renal 98.4% | ACHN renal 108% | CAKI-1 renal 80.7% | A498 renal 56.6% | CCRF-CEM leukemia 94.8% | MOLT-4 leukemia 98.5%

O=C1COCCN1c1ccc(NCc2cn(Cc3ccc(F)cc3)c3ccccc23)cc1
active: UACC-62 melanoma -65.8% | TK-10 renal -32.3% | CAKI-1 renal -37.8% | A498 renal -91.7%
inactive: HCT-15 colon 61.9% | HT29 colon 34.8% | SNB-75 CNS 65.3% | SNB-19 CNS 92.2% | U251 CNS 55.9% | PC-3 prostate 93.3% | SK-MEL-5 melanoma 27.3% | LOX IMVI melanoma 83.9% | SK-MEL-28 melanoma 87.6% | SK-MEL-2 melanoma 56.7% | EKVX NSCLC 91% | SN12C renal 64.3% | UO-31 renal 40.6% | ACHN renal 61.6% | CCRF-CEM leukemia 92.9% | MOLT-4 leukemia 102%

NC(=O)c1c(NC(=O)COC(=O)Cc2ccccc2F)sc2c1CCC2
inactive: HCT-15 colon 104% | HT29 colon 117% | SNB-75 CNS 106% | SNB-19 CNS 86.6% | U251 CNS 101% | PC-3 prostate 100% | SK-MEL-5 melanoma 91.1% | UACC-62 melanoma 97% | LOX IMVI melanoma 110% | SK-MEL-28 melanoma 97.2% | SK-MEL-2 melanoma 99.9% | EKVX NSCLC 101% | SN12C renal 109% | UO-31 renal 72.6% | TK-10 renal 124% | ACHN renal 109% | CAKI-1 renal 99% | A498 renal 117% | CCRF-CEM leukemia 108% | MOLT-4 leukemia 86.6%

COc1ccc(NC(=S)NNc2ccc(-c3ccc(OC)c(OC)c3)nn2)cc1
inactive: HCT-15 colon 107% | HT29 colon 109% | SNB-75 CNS 74.4% | SNB-19 CNS 97.1% | U251 CNS 76.6% | PC-3 prostate 104% | SK-MEL-5 melanoma 101% | UACC-62 melanoma 102% | LOX IMVI melanoma 97.8% | SK-MEL-28 melanoma 113% | SK-MEL-2 melanoma 106% | EKVX NSCLC 104% | SN12C renal 100% | UO-31 renal 83.3% | TK-10 renal 105% | ACHN renal 102% | CAKI-1 renal 77% | A498 renal 83.4% | CCRF-CEM leukemia 103% | MOLT-4 leukemia 96.3%
